# Source: PubChem BioAssay AID1508600 (Functional Genomics Laboratory (NCATS/FGL), 2020)
# Hit rate of the full screen: of about 53,000 sequences, about 3,700 (7%) were called active. This is one part of a sample in which actives are shown more often than they occur. A number with no mark means an inactive call.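 How the source made its calls: active means gene knockdowns whose robust z-score for IL-1 alpha signal is at least 2 or at most -2, so actives lie on both sides; inactive means the rest.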
# Assay: Components of the Cytosolic LPS Sensing Pathway: Gene Identification via Genome-wide siRNA Screen;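 further: robust z of the log signal after scaling to non-targeting control siRNA wells of the plate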
# Details: RAW264.7 macrophages, IL-1a HTRF, actives lie on both sides, screened at 100 nM (by protocol), cells primed 5 h with Pam3CSK4 first
# Outline: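 Read-out: IL-1a HTRF on supernatant, divided by plate negative-control median ×100, log-transformed and converted to robust z-score. Cells were RAW264.7 given 100 nM siRNA, Pam3CSK4-primed 5 hours, then LipidA-transfected 24 hour.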
row,Sequence,z-score
1,GCCAUGAAUCCUAUCCGCATT against Ephb3,-0.967
2,GGAUCUUCUGGAUAGAAUGTT against Prc1,1.16
3,GGAGAACACAGGUGGACUUTT against Ppy,0.125
4,GUCCUCUUCUGGUUCUCAGTT against Vmn1r52,0.246
5,GGACAUAUAUAGCAAGGAGTT against Polrmt,1.07
6,GGCACAGAGAUUGAAGAUCTT against Sry,2.04 (active)
7,GCUGGGUGAUAAACAAUGUTT against Rhbg,3.42 (active)
8,GGAUAUCAAGGGAUCAGACTT against Chchd4,0.00163
9,GCAUCGAAAAUCUUUCCAATT against Fibcd1,1.6
10,GAACCAGACUAAGAACUGUTT against Cox6b1,5.31 (active)
11,CCUGGAUGCAUGGUUAUUATT against Cyp2ab1,2.69 (active)
12,CCCACCAGAUUUCUACACCTT against Vsig2,-2
13,GGAUAAAUGGUACAUUCAGTT against Coa7,0.958
14,GGAGAAAUUGCCUUUGAUCTT against Pdik1l,0.416
15,CCCACAGUAAAUUCAACGGTT against Gm5069,0.00754
16,CCCUACUCCUCAGAACUUATT against Tbc1d10a,-0.499
17,GGAUUUGGAAAAUUGAUGCTT against Ahi1,0.97
18,GGCUAAUGUAUCGUCUGAGTT against Asb16,3.06 (active)
19,GGUGUUUGAUAAUGAAGAGTT against Dnah1,-0.214
20,GGAGAAAGAGACGGACAACTT against Fgfr1,2.8 (active)
21,CGGUGCUUGCUUCUAUGUGTT against Olfr642,0.201
22,GGGUAUUUUACCACUACUUTT against Psg23,0.32

row,Sequence,z-score
1,CGAGAACAGAGGUUUUUAATT against Mxi1,0.0641
2,GGACAAGCUGAGGUGAAAATT against Maats1,-1.08
3,GGAUCUCUGGGUCUGAAAATT against Ccz1,0.606
4,GGUCAUUCUCCAAGAACUATT against Ugp2,-0.844
5,CGCCGCACAGUUAAUGCUUTT against Mettl17,0.973
6,CCUCAUGUCUACAAAGUUATT against Gvin1,-1.14
7,GAGCAGAGGAUUGAUGCACTT against Nlrp4g,0.918
8,GGCUGUAAGGGAACAGCUATT against Irf2bp1,-0.615
9,CCAGUAUUUGAGAAUUCUGTT against Gm4788,-0.763
10,GGCAGCCCUUUUGCUAAGATT against Neurod1,-0.0737
11,CCGAAGUCAAUGAAGCUCUTT against Gcsh,-2.13 (active)
12,GGUGUUCGUCAUAUGGAAUTT against Tex46,3.71 (active)
13,AACACGGCUCUAGCCAAUCTT against Ypel4,-1.25
14,CCUAUUUUAACCUUACGUGTT against Bdh1,-0.443
15,GGCAGCUAAACUGUGUUAUTT against Tex11,-1.36
16,GCCAAUGACCCAAAUUCUATT against Ppip5k1,0.812
17,GGGACCUCCAUCGUAUUUGTT against Slc29a4,0.71
18,CCGACUCCAGUUGAAUGUUTT against Tgif2,-0.572
19,GCCUGAGGAAUCGUGACAUTT against Olfr51,-1.58
20,GGGUCCUAAAAAUUCAAUUTT against Decr2,-0.106
21,GCGAUGGACUCAAAAAACUTT against Ehd3,0.0497
22,GCCCUACCAAAGACACUAGTT against Lrch4,-2.31 (active)

row,Sequence,z-score
1,GGAAGAGAAUAGAUCCUAUTT against Zbtb8a,-0.388
2,GGCAGAUUCAGAAUUGUCUTT against Il17a,-2.58 (active)
3,GGAUCCUGCAUCUUAUAGUTT against Tcstv3,0.468
4,GGAAGGUAUCUGAGGUCCGTT against 2810408A11Rik,-0.106
5,GGAGAAAGCUGCUCAUGAATT against Caml,-0.477
6,CCAAGUCGUAAUCUAGAAGTT against Scn7a,0.191
7,GGAGCUUCUAGACUGUACCTT against Lrmp,2.03 (active)
8,GGUAUAGUAGUGGAAGAUUTT against Uso1,0.341
9,GCUACAUAAUUCCGAAGUUTT against Fmr1,2.23 (active)
10,CGGUGAUCGUCAUUUUAUUTT against Ap4m1,2.47 (active)
11,GCUUUCUUAGCAUUAAAUCTT against Zkscan3,-0.274
12,GCUAGUGACUUUGAGAUUGTT against Msh5,-0.75
13,GGAUCCUAAAACUGAGGAATT against Crtc2,0.22
14,GCCUAAACUACCCUUAUAGTT against Ocln,3.4 (active)
15,GGAUGAUCAAGACAAGCAGTT against Nobox,-0.763
16,GGUGAAGAUAAGUAUCUGCTT against Mug2,-0.0586
17,GCUUUCAUUAAGUCAGAUCTT against Flvcr2,1.16
18,GCUAGCACUAAGUGAACCUTT against Ppp1r21,1.25
19,GGAGACUCCUUACGGCAAATT against Bnip1,0.227
20,GGCCGUGUUAUCCAGAUUGTT against Prkcd,1.43
21,GGUACUAGAUGACAAAAACTT against Cfap20,0.436
22,GGAUUUGUUUUCAGAUGUGTT against Zfp329,-1.56

row,Sequence,z-score
1,GCAGGCUAUGUUCUGGAAUTT against Zfp212,2.34 (active)
2,GGGACAAUACCAAUUUCUCTT against Car15,-0.209
3,CGACAAUCGACAAUCGUGCTT against Acta1,-0.817
4,GCUCGAUGUGAACUGCUAGTT against Ankrd9,2.12 (active)
5,GCAAAGCCCUAUUCCUAAUTT against Vmn2r42,1.21
6,GGAAUGAAGCCUGAACAGATT against Strc,0.151
7,GGAUUAGUGCAGGAAUCAATT against Rel,0.922
8,GCAUUACUUGAGCAAAACATT against Zfp654,-0.854
9,AGUGAACAUCGAUCGCAUGTT against Gng8,0.937
10,GGAGCAACAGAGAUUUCUUTT against Sergef,2.07 (active)
11,GGUUGAACUCAAAGUAAAGTT against Preb,-1.18
12,GGUAAACAUGAUGUCCCUCTT against A630038E17Rik,0.0317
13,CCAGUUAAAAAGGUUCCAATT against Ccdc169,1.46
14,GGGACAAGGCCUCGAUAUUTT against Ggps1,0.958
15,GCAAUACGAAGGCGAAAGCTT against P3h4,-1.68
16,GGAAAACUUGAGGCGGAUCTT against Enkd1,2.63 (active)
17,CCGCACAGACCAUAGUAGATT against Pudp,0.261
18,CCCACAACUGCAAAUUGUGTT against Olfr782,-1.21
19,GCCAAACUUAGCGUGCUCATT against Dgkk,0.607
20,GGAUCUUGGCUAAAGAGGGTT against Slc25a25,0.0129
21,CCUAAAAUACUUUACCGGGTT against Bckdhb,-0.025
22,GGUGGAGUUAACGAGAAACTT against Ccn1,0.69

row,Sequence,z-score
1,GGCAUUUACCAAGUUCCUGTT against Olfr522,-1.26
2,GGAAGGCAUUGAAGCUGAATT against Armt1,0.447
3,GGAACUGCUAAUCAACCAUTT against Zmynd10,-2.14 (active)
4,GGAAUUAAAAGAGCUGGGCTT against Selenon,0.697
5,GGCACAUAUGAGGACUACCTT against Myl6b,0.786
6,GGUGCUUUUUUUGGAUCAATT against Olfr507,-1.05
7,GGAAGAAUGUAGGAGGAAGTT against Sln,0.246
8,GGUACCAAUUGAAGAUAUATT against Ncoa7,2.2 (active)
9,GGAGGCUGCAAUAGAGGAGTT against Defa20,1.23
10,GGUGACCUACAAGAUUUGUTT against Csdc2,-0.801
11,GGCUAAUGAAGCACGCAGATT against Tspan33,0.264
12,GCCAAGCUUAAGAACUUAATT against Oas3,1.51
13,GCUGUAAGCCAAUUAACAUTT against Emp1,1.06
14,CCCAUGAACCUUAUUUGAATT against Ino80c,-0.268
15,CCUUGACCCAGAUUGAGAATT against Xkr6,0.363
16,GGACAUCAAUUCAACAGUUTT against Lifr,-0.361
17,GGUGAUGUUCUAACCCUGCTT against Trex1,-0.0124
18,GGAUGCUAAUUCAAGUCUUTT against Slc1a7,0.292
19,GCCUGGUACAGAACCAGUATT against Ntsr2,0.547
